Measured values as given in PubChem BioAssay (EPA / NIEHS).
Activity calls are given as the source filed them. The calls were made as follows: active = hit-call score of the fitted dose curve at least 0.9, where 1 is the maximum; inactive = score below 0.9.

Key:
[1] = BSK_hDFCGF_SRB: Viability Assessment in the BioMAP Diversity Plus: hDFCGF Assay (AID 2283061); details: primary human foreskin fibroblasts;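 also: cells exposed to compound for 24 h before the read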
Outline: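 Viability was read as total protein: after 10% TCA fixation, wells were stained with 0.1% sulforhodamine B and read at 560 nm. Primary human foreskin fibroblasts were dosed for 24 h, with bidirectional fitting versus DMSO.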

[2] = read-out: TIMP metallopeptidase inhibitor 1 (TIMP1), TIMP1 (gene 7076); experiment: BSK_hDFCGF_TIMP1: BioMAP Diversity Plus: hDFCGF Assay for TIMP metallopeptidase inhibitor 1 (TIMP1) Biomarker Activity (AID 2283062); details: primary human foreskin fibroblasts; actives raise or lower the signal
Outline: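 TIMP-1 measured by ELISA 24 h after chemical dosing of primary human skin fibroblasts, with gain or loss fitted relative to DMSO. Parallel SRB staining (560 nm) monitored overt cytotoxicity.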

[3] = read-out: Monokine induced gamma interferon (MIG), CXCL9 (gene 4283); experiment: BSK_hDFCGF_MIG: BioMAP Diversity Plus: hDFCGF Assay for Monokine induced gamma interferon (MIG) Biomarker Activity (AID 2283063); details: primary human foreskin fibroblasts; actives raise or lower the signal
Outline: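 Human primary foreskin fibroblasts in the hDFCGF system, exposed to test chemical for 24 h; MIG measured by ELISA. Bidirectional curve fitting against DMSO negative control as activity baseline.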

[4] = read-out: Matrix Metallopeptidase 1 (MMP1), MMP1 (gene 4312); experiment: BSK_hDFCGF_MMP1: BioMAP Diversity Plus: hDFCGF Assay for Matrix Metallopeptidase 1 (MMP1) Biomarker Activity (AID 2283064); details: primary human foreskin fibroblasts; actives raise or lower the signal
Outline: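 ELISA read-out of MMP1 from human foreskin fibroblasts (primary skin cells), 24 h post-dose. Gain or loss of signal was fitted bidirectionally versus DMSO negative control; cytotoxicity was checked by SRB in parallel cultures.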

[5] = read-out: Vascular cell adhesion molecule 1 (VCAM1), VCAM1 (gene 7412); experiment: BSK_hDFCGF_VCAM1: BioMAP Diversity Plus: hDFCGF Assay for Vascular cell adhesion molecule 1 (VCAM1) Biomarker Activity (AID 2283065); details: primary human foreskin fibroblasts; actives raise or lower the signal;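 as to AC50: VCAM-1 protein level quantified by ELISA after 24 h chemical exposure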
Outline: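 ELISA readout of VCAM-1 on human dermal fibroblast primary cultures, 24 h after chemical exposure. Gain or loss of signal fitted in both directions against DMSO baseline.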

[6] = read-out: Plasminogen activator inhibitor-1 (PAI1), SERPINE1 (gene 5054); experiment: BSK_hDFCGF_PAI1: BioMAP Diversity Plus: hDFCGF Assay for Plasminogen activator inhibitor-1 (PAI1) Biomarker Activity (AID 2283066); details: primary human foreskin fibroblasts; actives raise or lower the signal
Outline: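 Human skin fibroblast cultures receive chemical for 24 h before PAI-1 is measured by ELISA; signal changes are fitted bidirectionally against DMSO-treated wells.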

[7] = read-out: Intercellular Adhesion Molecule 1 (ICAM1), ICAM1 (gene 3383); experiment: BSK_KF3CT_ICAM1: BioMAP Diversity Plus: KF3CT Assay for Intercellular Adhesion Molecule 1 (ICAM1) Biomarker Activity (AID 2283067); details: primary human keratinocytes with fibroblasts; actives raise or lower the signal
Outline: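 Cell-surface ICAM-1 was measured by ELISA 24 h after dosing primary human skin keratinocytes co-cultured with fibroblasts. Parallel SRB staining tracked overt cytotoxicity. Gain or loss of signal was fitted relative to DMSO.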

[8] = read-out: Interferon-gamma inducible Protein 10 (IP10), CXCL10 (gene 3627); experiment: BSK_KF3CT_IP10: BioMAP Diversity Plus: KF3CT Assay for Interferon-gamma inducible Protein 10 (IP10) Biomarker Activity (AID 2283068); details: primary human keratinocytes with fibroblasts; actives raise or lower the signal
Outline: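 KF3CT co-culture (keratinocytes + foreskin fibroblasts), 24 h compound, IP-10 by ELISA; bidirectional fit vs DMSO baseline.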

[9] = BSK_KF3CT_SRB: Viability Assessment in the BioMAP Diversity Plus: KF3CT Assay (AID 2283069); details: primary human keratinocytes with fibroblasts;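 also: total protein by sulforhodamine B staining as a cytotoxicity measure; read 24 h after compound addition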
Outline: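 SRB read-out at 560 nm (0.1% stain, TCA-fixed cells) gauges overt cytotoxicity in a human skin keratinocyte–fibroblast co-culture 24 h post-dosing. Signal change was fitted bidirectionally relative to DMSO control.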

[10] = read-out: Interleukin-1 alpha (IL1a), IL1A (gene 3552); experiment: BSK_KF3CT_IL1a: BioMAP Diversity Plus: KF3CT Assay for Interleukin-1 alpha (IL1a) Biomarker Activity (AID 2283070); details: primary human keratinocytes with fibroblasts; actives raise or lower the signal
Outline: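 Primary skin co-culture (keratinocytes, foreskin fibroblasts), 24 h exposure; ELISA for IL-1a; bidirectional curve fit vs DMSO.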

[11] = read-out: TIMP metallopeptidase inhibitor 2 (TIMP2), TIMP2 (gene 7077); experiment: BSK_KF3CT_TIMP2: BioMAP Diversity Plus: KF3CT Assay for TIMP metallopeptidase inhibitor 2 (TIMP2) Biomarker Activity (AID 2283071); details: primary human keratinocytes with fibroblasts; actives raise or lower the signal
Outline: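 Measurements come from ELISA detection of TIMP-2 at 24 hours in a dosed human keratinocyte and foreskin fibroblast co-culture. DMSO serves as negative control and baseline.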

[12] = read-out: Transforming growth factor beta 1 (TGFb1), TGFB1 (gene 7040); experiment: BSK_KF3CT_TGFb1: BioMAP Diversity Plus: KF3CT Assay for Transforming growth factor beta 1 (TGFb1) Biomarker Activity (AID 2283072); details: primary human keratinocytes with fibroblasts; actives raise or lower the signal
Outline: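 TGF-b1 ELISA on a 24 h dosed co-culture of human keratinocytes and foreskin fibroblasts; cytotoxicity tracked in parallel cultures by SRB staining.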

[13] = read-out: C-C motif chemokine 2 (Homo sapiens) (UniProt P13500); experiment: BSK_KF3CT_MCP1: BioMAP Diversity Plus: KF3CT Assay for Monocyte Chemoattractant Protein 1 (MCP1/CCL2) Biomarker Activity (AID 2283073); details: primary human keratinocytes with fibroblasts; actives raise or lower the signal
Outline: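 ELISA read-out of MCP-1, 24 h post-dose, in primary human skin keratinocytes co-cultured with fibroblasts. Parallel SRB staining monitors cytotoxicity; changes fitted both directions relative to DMSO.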

[14] = read-out: Matrix Metallopeptidase 9 (MMP9), MMP9 (gene 4318); experiment: BSK_KF3CT_MMP9: BioMAP Diversity Plus: KF3CT Assay for Matrix Metallopeptidase 9 (MMP9) Biomarker Activity (AID 2283074); details: primary human keratinocytes with fibroblasts; actives raise or lower the signal;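 as to AC50: MMP9 protein level quantified by ELISA in the co-culture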
Outline: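 ELISA read-out of MMP-9 at 24 h post-dosing in a co-culture of human skin keratinocytes and foreskin fibroblasts. Gain or loss of signal was fitted in both directions against DMSO.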

[15] = read-out: urokinase plasminogen activator (uPA), PLAU (gene 5328); experiment: BSK_KF3CT_uPA: BioMAP Diversity Plus: KF3CT Assay for urokinase plasminogen activator (uPA) Biomarker Activity (AID 2283075); details: primary human keratinocytes with fibroblasts; actives raise or lower the signal
Outline: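 Skin co-culture (keratinocytes + foreskin fibroblasts), human primary; 24 h post-dose; uPA by ELISA; gain/loss fit vs DMSO baseline.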

CD40, CD40 (gene 958) = experiment: BSK_LPS_CD40: BioMAP Diversity Plus: LPS Assay for CD40 Biomarker Activity (AID 2283076); details: primary human HUVEC with PBMC; actives raise or lower the signal
Outline: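 In the LPS system of human endothelial cells with peripheral blood mononuclear cells, CD40 levels were read by ELISA 24 h post-treatment. Signal changes in either direction were fitted against the DMSO baseline, with parallel SRB protein staining.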

[16] = read-out: E-selectin (Homo sapiens) (UniProt P16581); experiment: BSK_LPS_Eselectin: BioMAP Diversity Plus: LPS Assay for Eselectin Biomarker Activity (AID 2283077); details: primary human HUVEC with PBMC; actives raise or lower the signal
Outline: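 E-selectin ELISA on LPS-stimulated endothelial cell/PBMC co-cultures, read 24 h post-treatment; gains and losses fitted against DMSO. Parallel SRB staining (0.1% SRB after 10% TCA fixation, 560 nm) flags overt cytotoxicity.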

[17] = read-out: Interleukin-8 (IL8), CXCL8 (gene 3576); experiment: BSK_LPS_IL8: BioMAP Diversity Plus: LPS Assay for Interleukin-8 (IL8) Biomarker Activity (AID 2283078); details: primary human HUVEC with PBMC; actives raise or lower the signal
Outline: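 ELISA read-out of IL-8 after 24 h chemical treatment of LPS-activated endothelial/PBMC human primary co-cultures. Changes either up or down relative to DMSO; overt cytotoxicity checked by sulforhodamine B staining in parallel wells.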

[18] = BSK_LPS_SRB: Viability Assessment in the BioMAP Diversity Plus: LPS Assay (AID 2283079); details: primary human HUVEC with PBMC;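 also: total protein by sulforhodamine B absorbance as a cytotoxicity measure; measured one day after compound addition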
Outline: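 SRB viability endpoint: cells fixed with 10% TCA, stained with 0.1% SRB, read at 560 nm, 24 h post-dose. HUVEC/PBMC co-culture; signal change in either direction scored relative to DMSO.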

[19] = read-out: Interleukin-1 alpha (IL1a), IL1A (gene 3552); experiment: BSK_LPS_IL1a: BioMAP Diversity Plus: LPS Assay for Interleukin-1 alpha (IL1a) Biomarker Activity (AID 2283080); details: primary human HUVEC with PBMC; actives raise or lower the signal
Outline: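 Readout is IL-1a level by ELISA, 24 h post-dose, fitted as gain or loss relative to DMSO. System: LPS-activated human primary co-culture of vascular endothelium and peripheral blood mononuclear cells, with parallel SRB total-protein cytotoxicity.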

Measured: AC50

Chain of E-selectin (Homo sapiens) (P16581 whole entry, looked up): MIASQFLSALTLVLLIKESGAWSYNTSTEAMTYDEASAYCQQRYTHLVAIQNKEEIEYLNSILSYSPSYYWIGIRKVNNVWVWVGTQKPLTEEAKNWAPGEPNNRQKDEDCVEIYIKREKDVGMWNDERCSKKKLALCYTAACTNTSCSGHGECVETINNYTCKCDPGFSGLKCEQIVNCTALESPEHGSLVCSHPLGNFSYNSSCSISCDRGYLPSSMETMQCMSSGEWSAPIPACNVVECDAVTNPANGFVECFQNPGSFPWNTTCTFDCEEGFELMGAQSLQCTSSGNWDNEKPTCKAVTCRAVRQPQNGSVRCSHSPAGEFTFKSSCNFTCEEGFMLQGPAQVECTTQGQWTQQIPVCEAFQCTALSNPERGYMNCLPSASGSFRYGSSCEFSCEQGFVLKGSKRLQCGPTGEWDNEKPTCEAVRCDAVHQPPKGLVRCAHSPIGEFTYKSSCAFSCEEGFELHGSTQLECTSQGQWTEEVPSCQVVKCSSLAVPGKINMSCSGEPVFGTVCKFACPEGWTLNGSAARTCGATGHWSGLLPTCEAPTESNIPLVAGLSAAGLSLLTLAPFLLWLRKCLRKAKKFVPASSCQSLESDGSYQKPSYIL

Cc1c(COC(=O)[C@@H]2[C@H](/C=C(\Cl)C(F)(F)F)C2(C)C)cccc1-c1ccccc1
active: [4] 3.23 µM | [17] 5.39 µM
inactive: all other assays above

CC1(C)C(C(=O)OC(C#N)c2cccc(Oc3ccccc3)c2)C1(C)C (stereo not drawn)
active: [4] 3.02 µM | [14] 5.56 µM | CD40, CD40 (gene 958) 12.9 µM
inactive: all other assays above

CCNC(=O)NC(=O)C(C#N)=NOC
not listed: [13]
inactive: all other assays above

CS(=O)(=O)c1ccc(C(=O)C2C(=O)CCCC2=O)c([N+](=O)[O-])c1
inactive: all assays above

CCOc1nc(C(Cl)(Cl)Cl)ns1
not listed: [13]
inactive: all other assays above

CSC(=O)c1c(C(F)F)nc(C(F)(F)F)c(C(=O)SC)c1CC(C)C
active: [4] 4.27 µM | [5] 13.4 µM | [6] 26.9 µM | CD40, CD40 (gene 958) 16.3 µM | [16] 5.05 µM | [18] 26.3 µM | [19] 15.1 µM
not listed: [17]
inactive: all other assays above

COCC(=O)N(c1c(C)cccc1C)C(C)C(=O)OC (stereo not drawn)
inactive: all assays above

CC(C)C1(C)N=C(c2ncccc2C(=O)O)NC1=O (stereo not drawn)
inactive: all assays above

CC(C)NC(=O)N1CC(=O)N(c2cc(Cl)cc(Cl)c2)C1=O
active: [4] 0.148 µM
inactive: all other assays above

CC1(C)C(C=C(Cl)Cl)C1C(=O)OC(C#N)c1cccc(Oc2ccccc2)c1 (stereo not drawn)
active: [18] 3.97 µM
not listed: [5]
inactive: all other assays above

Nc1cnn(-c2ccccc2)c(=O)c1Cl
not listed: [5]
inactive: all other assays above

CCNP(=S)(OC)O/C(C)=C/C(=O)OC(C)C (stereo not drawn)
active: [8] 0.148 µM | [13] 0.733 µM
not listed: [5]
inactive: all other assays above

COCc1cnc(C2=NC(C)(C(C)C)C(=O)N2)c(C(=O)O)c1 (stereo not drawn)
active: [8] 12.3 µM
not listed: [5]
inactive: all other assays above
